Screening results: PubChem, several laboratories
KKLEB tox = CF airway cell cytotoxicity counter-screen; KKLEB CF airway cells viability, ATPlite luminescence, overnight; hits give low values; cells stimulated with P. aeruginosa culture filtrate; activity change (cytotoxicity), % at 5 µM; 360,000 compounds, 0.36% hits; AID 602141;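 active = corrected activity change at or below -50% at 5 µM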
CF NFkB block = cystic fibrosis NF-kB activation inhibition | KKLEB NF-kB-GFP reporter, PAF-induced, GFP fluorescence overnight | inhibition, % at 5 µM | 360,000 compounds, 0.86% hits | AID 588850;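 active = at least 50% inhibition at 5 µM, scaled per plate between neutral and stimulator controls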;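 note: PAF is a Pseudomonas aeruginosa culture filtrate used as stimulus; plate controls were PAF-stimulated DMSO wells for no effect and unstimulated DMSO wells for full effect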
Peg3 prom inh-1 = reduces Peg3 promoter-driven luciferase expression in HeLa; HeLa PEG-Prom luciferase reporter, luminescence, overnight; inhibition, % at 20 µM; 360,000 compounds, 1.7% hits; AID 588405;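 active = inhibition of at least 50% at 20 µM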
CHOP inhibitor = CHOP inhibition in unfolded protein response. AID 2732. CHO-K1 CHOP-promoter luciferase, tunicamycin-induced, 15-18 h. 220,000 compounds, 3.8% hits. inhibition, % at 10 µM;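 active = compounds that reduced the stress-induced luciferase reporter signal by more than about 70% of percent inhibition, limit read from the data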;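 note: 0% = tunicamycin plus vehicle and 100% = wells without tunicamycin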
TRPM1 prom inh = reduces MITF-dependent TRPM1 promoter luciferase signal; SK-MEL-5 TRPM1 promoter luciferase, 24 h; inhibition, % at 12.5 µM; 330,000 compounds, 0.83% hits;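 active = mean inhibition across replicates of 60% or more, whatever share of single replicates reaches that level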
HIF-2a inh = blocks HIF-2a reporter activity; inhibition, % at 18.8 µM; 786-0 RCC cells HIF-2a reporter, luciferase luminescence, overnight; AID 624352; 360,000 compounds, 0.72% hits;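 active = inhibition of the luminescence signal of 40% or more relative to plate controls, in a single-dose primary screen at 18.75 µM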
Peg3 prom inh-2 = Peg3 promoter inhibition confirmation. shares compounds with Peg3 prom inh-1. HeLa PEG-Prom luciferase reporter, luminescence, overnight. inhibition, % at 20 µM. 1,300 compounds, 84% hits. AID 602417;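 active = at 20 µM dose, 40% or more inhibition averaged across four replicates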
Starred values were filed as active, the others as inactive. Sampled rows, rich in hits. Any-hit rate of the full collection: about 4.3%.

How did CN(CC(=O)Nc1cccc(F)c1)C(=O)CSc1ccccc1F do in these assays?
KKLEB tox: -4; CF NFkB block: -1; Peg3 prom inh-1: 1; TRPM1 prom inh: -3; HIF-2a inh: 14

Results for CCCCC(=O)NC(c1ccc(Cl)cc1)c1ccc2cccnc2c1O (stereo not given) ?
KKLEB tox: -2; CF NFkB block: -24; Peg3 prom inh-1: 62*; HIF-2a inh: 18; Peg3 prom inh-2: 69*

What do the screens show for `O=C(CCc1nnc2n(Cc3ccc(F)cc3)c(=O)c3ccccc3n12)N1CCN(c2ccccn2)CC1`?
KKLEB tox: -2; CF NFkB block: 2; Peg3 prom inh-1: 42; TRPM1 prom inh: 16; HIF-2a inh: 25

How did COc1ccccc1C(=O)Nc1nc2ccccc2s1 do in these assays?
KKLEB tox: -95*; CF NFkB block: -20; Peg3 prom inh-1: 104*; TRPM1 prom inh: 81*; HIF-2a inh: 86*; Peg3 prom inh-2: 95*

How did COc1ccc(NC(=O)c2cc3c(CO)cnc(C)c3oc2=Nc2cccc(C)c2)c(OC)c1 do in these assays?
KKLEB tox: -1; CF NFkB block: 8; Peg3 prom inh-1: 89*; TRPM1 prom inh: -10; HIF-2a inh: 4; Peg3 prom inh-2: 25

How did COc1cc2[nH]c(Cl)c([N+](=O)[O-])c2cc1OC do in these assays?
KKLEB tox: 4; CF NFkB block: 11; Peg3 prom inh-1: 9; CHOP inhibitor: -11; TRPM1 prom inh: 0; HIF-2a inh: 8

How did COc1ccc(C(=O)NC2c3ccccc3-c3ccccc32)cc1 do in these assays?
KKLEB tox: -3; CF NFkB block: 22; Peg3 prom inh-1: 22; CHOP inhibitor: -29; TRPM1 prom inh: 10; HIF-2a inh: 23

Results for COc1ccc(CC(N)c2csc(Nc3ccc(C(C)=O)cc3)n2)cc1 (stereo not given) ?
KKLEB tox: -10; CF NFkB block: -3; Peg3 prom inh-1: 9; HIF-2a inh: 2

How did COc1cc(/C=C2\SC(=S)N(CC(=O)Nc3ccccn3)C2=O)cc(OC)c1OC do in these assays?
KKLEB tox: -9; CF NFkB block: -18; Peg3 prom inh-1: 4; CHOP inhibitor: 24; TRPM1 prom inh: 2; HIF-2a inh: 21

Results for Cc1cccc(N2CCN(C(=O)C3CCN(c4ncnc5c4nc4n5CCCCC4)CC3)CC2)c1C ?
KKLEB tox: 6; CF NFkB block: -14; Peg3 prom inh-1: 52*; TRPM1 prom inh: 50; HIF-2a inh: 6; Peg3 prom inh-2: 58*

How did COc1ccc(CN2CCN(C(=O)c3cc(-c4cccnc4)nc4ccc(Cl)cc34)CC2)c(OC)c1OC do in these assays?
KKLEB tox: -22; CF NFkB block: 2; Peg3 prom inh-1: 94*; CHOP inhibitor: -1; TRPM1 prom inh: -4; HIF-2a inh: 12; Peg3 prom inh-2: 56*

How did CCC(=O)NC(c1ccc(C)cc1)c1cc(Cl)c2cccnc2c1O (stereo not given) do in these assays?
KKLEB tox: 3; CF NFkB block: -3; Peg3 prom inh-1: 49; TRPM1 prom inh: 4; HIF-2a inh: 2

How did Cc1ccc(/C=C2\SC(=S)N(CCCC(=O)NNC(=O)c3ccccc3O)C2=O)cc1 do in these assays?
KKLEB tox: -6; CF NFkB block: 2; Peg3 prom inh-1: 80*; CHOP inhibitor: 98*; HIF-2a inh: 91*; Peg3 prom inh-2: 82*

How did CC(C)C(OC(=O)c1oc2ccccc2c1CSC1CCCCC1)C(=O)NC(N)=O (stereo not given) do in these assays?
CHOP inhibitor: 63

What do the screens show for `O=C(Nc1ccc(-c2cn3ccsc3n2)cc1)c1ccc(F)c(S(=O)(=O)N2CCOCC2)c1`?
KKLEB tox: 25; CF NFkB block: -40; Peg3 prom inh-1: 80*; CHOP inhibitor: -42; TRPM1 prom inh: 47; HIF-2a inh: -78; Peg3 prom inh-2: 96*

How did O=C(Nc1ccc(O)c(-c2nc3ccccc3s2)c1)C1=COCCO1 do in these assays?
KKLEB tox: 17; CF NFkB block: -38; Peg3 prom inh-1: -56; CHOP inhibitor: 36; TRPM1 prom inh: -8; HIF-2a inh: -60

How did c1cc2c3c(cccc3c1)NC1(CCC3(CC1)Nc1cccc4cccc(c14)N3)N2 do in these assays?
KKLEB tox: 0; CF NFkB block: -28; Peg3 prom inh-1: 76*; CHOP inhibitor: 20; TRPM1 prom inh: -18; HIF-2a inh: -15; Peg3 prom inh-2: 75*

Results for C/C(=N\N=C(N)N)c1ccc(Cl)cc1Cl ?
KKLEB tox: -18; CF NFkB block: -5; Peg3 prom inh-1: 71*; CHOP inhibitor: 26; TRPM1 prom inh: -9; HIF-2a inh: -1; Peg3 prom inh-2: 73*

How did O=C(N/N=C/c1sc(N2CCOCC2)nc1-c1ccccc1)c1cccc(S(=O)(=O)N2CCOCC2)c1 do in these assays?
KKLEB tox: -9; CF NFkB block: -8; Peg3 prom inh-1: 68*; CHOP inhibitor: -72; TRPM1 prom inh: 65*; HIF-2a inh: 0; Peg3 prom inh-2: 68*

Results for CN(C)CCNc1ccc2ncn3c4ccc(O)cc4c(=O)c1c23 ?
KKLEB tox: -14; CF NFkB block: 19; Peg3 prom inh-1: 101*; TRPM1 prom inh: 83*; HIF-2a inh: 49*; Peg3 prom inh-2: 71*

What do the screens show for `O=C(Nc1ccccc1Br)c1cc(=O)c2ccccc2o1`?
KKLEB tox: 2; CF NFkB block: 14; Peg3 prom inh-1: -332; TRPM1 prom inh: -156; HIF-2a inh: -219

Results for Cc1cccc(CN2C(=O)[C@H]3Cc4c([nH]c5ccccc45)C(C)(C)N3C2=O)c1 ?
KKLEB tox: -1; CF NFkB block: -11; Peg3 prom inh-1: 60*; TRPM1 prom inh: 19; HIF-2a inh: 24; Peg3 prom inh-2: 49*

What do the screens show for `COc1cccc(N2CCN(CC(=O)Nc3ccccc3C(=O)NCc3ccccc3)CC2)c1`?
KKLEB tox: -12; CF NFkB block: -6; Peg3 prom inh-1: 57*; TRPM1 prom inh: 4; HIF-2a inh: 25; Peg3 prom inh-2: 51*

Results for COc1ccccc1-c1nnc(NC(C)=O)s1 ?
KKLEB tox: 8; CF NFkB block: -21; Peg3 prom inh-1: -178; CHOP inhibitor: -17; TRPM1 prom inh: -32; HIF-2a inh: -235

Results for CC(C)(C)OC(=O)NCCCCCNC(=O)c1[nH]cnc1C(=O)N[C@@H](Cc1ccccc1)C(=O)OC(C)(C)C ?
KKLEB tox: -3; CF NFkB block: 3; Peg3 prom inh-1: 51*; TRPM1 prom inh: -6; HIF-2a inh: 16; Peg3 prom inh-2: 40
